“And” between values parts separate entries of the source, which are not always exact repeats. Identical values can stand only once. A number with no mark means an inactive call. The source made the active and inactive calls. The call rests on the fitted dose curve.
On the % scale 0 is the no-effect control and ±100 the full control effect.

One test can be described thus: qHTS assay to identify small molecule agonists of the estrogen related receptor (ERR) signaling pathway from Tox21 library (AID 1224849). Further: nearly all actives have a fitted effect of over 15% in size. To be noted: ERR reporter cell line, ONE-Glo luciferase, 18 h; at 42.5 µM (top of the series). An excerpt:
National Center for Advancing Translational Sciences [NCATS]
NIH Chemical Genomics Center [NCGC]
U.S. Environmental Protection Agency [EPA]
National Institutes of Environmental Health Sciences [NIEHS]
National Toxicology Program [NTP]
Estrogen related receptors (ERRs), the first orphan nuclear receptors discovered, play an important role in the control of cellular energy metabolism. ERRs are required for high-energy production in response to the environmental challenges. ERR-alpha was also identified as an adverse marker for breast cancer progression; ERR-alpha-positive tumors have a poor prognosis. To screen and to identify environmental compounds that perturb the ERR signaling pathways could provide valuable information for potential therapeutic or preventive measures in the treatment of metabolic disease. For identifying ERR agonists, ERR cell line (provided by NTP) has been used to screen Tox21 10K library.
The ERR cells were dispensed at 2,000 cells/5 ul/well in 1536-well white plates using a Multidrop dispenser. After the assay plates were incubated at a 37 C/5% CO2 incubator for 6 hours, 23 nL of compounds dissolved in DMSO, positive and negative controls or DMSO only was transferred to the assay plate by a pin tool. The plates were incubated at 37 C for 18 hours. 4 ul/well of One-Glo reagent was added into the assay plates using a Flying Reagent Dispenser. After 30-minute incubation at room temperature, the luminescence intensity in the plates was measured using a ViewLux plate reader.
(In general: Quantitative high-throughput screening tests each substance at several concentrations.)
With `CC1OC(C)OC(C)O1` (stereo not given), the activity change, positive = activation is 4.56%.
Same read-out and setting: next, `OC(O)C(Cl)(Cl)Cl`: 0.553%.
Same read-out and setting: then `CC(C)(C)OOC(C)(C)C`, with 6.85%; and `CN1C(=O)CN=C(c2ccccc2)c2cc(Cl)ccc21`, with 8.92%.
On the same count and under the same terms, then `COCCl`, with 1.1%; and `O=C(NC(=O)c1c(F)cccc1F)Nc1cc(Cl)c(OC(F)(F)C(F)C(F)(F)F)cc1Cl` (stereo not given), with -26%.

Still in this test, the particulars now being: ERR reporter cell line, ONE-Glo luciferase, 18 h; at 92.4 µM (top of the series).
For `Cn1cc(-c2ccccc2)c(=O)c(-c2cccc(C(F)(F)F)c2)c1`, the activity change, positive = activation is -9.79% and -18.6%.
Still for that read-out and setting: then `CC1OC(C)OC(C)O1` (stereo not given), with 4.37%.
The same measure, in the same setting: then `O=c1[nH]c(=O)[nH]c(=O)[nH]1`, with 1.86% and -0.392%.
Still for that read-out and setting: then `O=[N+]([O-])c1ccccc1`, with 8.72% and 8.25%.
Consider `C=CC(N)=O`, for which the activity change, positive = activation was 7.14%.
On the same count and under the same terms, next, `OC(O)C(Cl)(Cl)Cl`: -4.47%; `CC(C)(C)OOC(C)(C)C`: -1.09%; `CC(C)(C)C(O)(CCc1ccc(Cl)cc1)Cn1cncn1` (stereo not given): -48.6% and -40.4%.
For the compound `CNC(=O)Oc1ccccc1OC(C)C`, the activity change, positive = activation is 0.314%.
With `CN=C=S`, the activity change, positive = activation is 0.382% and 8.43%.
Still for that read-out and setting: next, `CN1C(=O)CN=C(c2ccccc2)c2cc(Cl)ccc21`: -13.2%.
On the same count and under the same terms, then `CN(C)CCO`, with 0.0173% and 5.21%; and `COC(=O)NS(=O)(=O)c1ccc(N)cc1`, with 6.12% and 0.416%; and `ClCCBr`, with 3.01% and -0.293%.
The same measure, in the same setting: next, `O=[N+]([O-])c1ccc(Oc2ccc(Cl)cc2Cl)cc1`: -5.45% and -4.04%.
In the case of `CC(C)C1(C)N=C(c2nc3ccccc3cc2C(=O)O)NC1=O` (stereo not given), the activity change, positive = activation is 3.26% and 5.33%.
Same read-out and setting: next, `COCCl`: -18.8%.
`CC(C)OC(=O)Nc1ccccc1`: the activity change, positive = activation is 8.94% and -18.7%.
The same measure, in the same setting: next, `O=c1ccc(=O)[nH][nH]1`: 3.51% and 9.01%.
Still for that read-out and setting: next, `CC(=O)C=C(C)C`: 0.13% and 3.17%; `CCOC(=O)c1ccccc1C(=O)OCC`: 2.2% and 2.35%.
Same read-out and setting: next, `CCCCOC(=O)c1ccccc1C(=O)OCCCC`: -4.86% and -5.73%.
On to `BrCCBr`, for which the activity change, positive = activation was 3.43% and 4.88%.
Still for that read-out and setting: then `CCC(C)(CC)c1cc(NC(=O)c2c(OC)cccc2OC)on1`, with -45.6% and -38.5%; and `COC(=O)c1ccccc1N`, with 4.73% and 5.15%.
Same read-out and setting: next, `CCc1cccc(C)c1N(C(=O)CCl)C(C)COC` (stereo not given): -45.5% and -42%.
As for `Cc1ccc(N)cc1N`, the activity change, positive = activation was 49% (active).
Still for that read-out and setting: then `CC(C)N1C(=O)c2ccccc2NS1(=O)=O`, with -10.6% and -6.56%; and `Clc1cccc(Cl)c1Cl`, with 0.683%.
With `CCC[CH2][Sn]([Cl])([Cl])[Cl]`, the activity change, positive = activation was 3.29% and -6.08%.
Same read-out and setting: next, `CC(C#N)CCC#N` (stereo not given): 5.4% and 2.56%.
In the case of `O=C(NC(=O)c1c(F)cccc1F)Nc1cc(Cl)c(OC(F)(F)C(F)C(F)(F)F)cc1Cl` (stereo not given), the activity change, positive = activation was -26.5%.
As to `CC(C)NC(=O)N1CC(=O)N(c2cc(Cl)cc(Cl)c2)C1=O`, the activity change, positive = activation is -27.3% and -5.72%.
In the case of `CC(C)OC(=O)Nc1cccc(Cl)c1`, the activity change, positive = activation is 3.6%.

Source of the values: PubChem BioAssay (Tox21).
